SMILES strings stand for the structures. Values joined by “and” are separate entries in the source; they are usually repeats but may differ in a detail not shown here. Identical values can stand only once. Inconclusive results are not listed. More than one record can exist for a structure, and the calls need not agree. Active and inactive are the calls of the source. The calls were made as follows, unless noted: active = hit-call score of the fitted dose curve at least 0.9, where 1 is the maximum; inactive = score below 0.9.

The target of assay [1] is Nuclear respiratory factor 1 (Homo sapiens) (UniProt Q16656). Description: ATG_NRF1_CIS: Attagene CIS-FACTORIAL HepG2 Assay for human Nuclear Respiratory Factor 1 (NRF1) Orphan Gene (AID 2282987). The following applies: HepG2 NRF1 cis-element reporter, Attagene multiplex; actives raise or lower the signal. The procedure, abridged: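 HepG2 cells transiently transfected with multiple cis-regulated reporter units, exposed 24 h. Reporter mRNAs measured by RT-PCR, fluorescent labelling, HpaI digestion and capillary electrophoresis; bidirectional fitting against DMSO.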

Assay [2] has as its target Myc proto-oncogene protein (Homo sapiens) (UniProt P01106). Description: ATG_Myc_CIS: Attagene CIS-FACTORIAL HepG2 Assay for human Myelocytomatosis (Myc) Proto-Oncogene Transcription Factor (AID 2282990). The following applies: HepG2, Attagene cis-reporter transcription factor activity; actives raise or lower the signal. In a few lines:
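Transiently transfected HepG2 cells bearing cis-promoter reporter units for endogenous transcription factors; 24 h exposure. Reporter mRNA measured by RT-PCR, 6-FAM primer extension, HpaI cut and capillary electrophoresis; bidirectional fit relative to DMSO.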

A short description of assay [3]: ATG_NF_kB_CIS: Attagene CIS-FACTORIAL HepG2 Assay for human Nuclear Factor Kappa B (NF-kB) (AID 2282991). The following applies: HepG2 Attagene cis-factorial NF-kB reporter mRNA; actives raise or lower the signal. In a few lines: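 HepG2 cells transfected with cis-promoter-driven reporter units, so endogenous transcription factor activity is measured. Reporter mRNA quantified 24 h after dosing by RT-PCR and capillary electrophoresis, with bidirectional fitting against DMSO.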

Assay [4] is described as follows: ATG_NRF2_ARE_CIS: Attagene CIS-FACTORIAL HepG2 Assay for human Nuclear Factor Erythroid 2 Related Factor 2 (NFR2) response to Antioxidant Response Elements (ARE) (AID 2282992).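 As to AC50: reporter mRNA level measured by RT-PCR and capillary electrophoresis fluorescence.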 The following applies: HepG2 Attagene ARE/NRF2 reporter, transcription factor activity; actives raise or lower the signal. In a few lines:
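Multiplexed reporter mRNA profiling in HepG2 after a 24 h chemical exposure. Curves fitted in both directions relative to DMSO negative control.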

Assay [5] is described as follows: ATG_Oct_MLP_CIS: Attagene CIS-FACTORIAL HepG2 Assay for human Octamer-Binding Transcription Factor (Oct) (AID 2282993). The following applies: HepG2 Attagene cis-factorial Oct reporter, mRNA; actives raise or lower the signal. The procedure, abridged: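 Readout is reporter transcript level from RT-PCR with fluorescent primer extension and capillary electrophoresis, fitted in both directions against DMSO. Transfected HepG2 reporter units report endogenous factor activity after 24 h dosing.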

Assay [6] addresses human Peroxisome Proliferator-activated Receptor delta (PPARd), PPARD (gene 5467) (UniProt Q03181). Description: ATG_PPARd_TRANS: Attagene TRANS-FACTORIAL HepG2 Assay for human Peroxisome Proliferator-activated Receptor delta (PPARd) (AID 2283002; active = hit-call score of the fitted dose curve at least 0.9, where 1 is the maximum). In a few lines: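 HepG2 cells transiently transfected with GAL4-UAS multiplexed reporter units driven by exogenous chimeric NR-GAL4 proteins; 24 h compound exposure. Reporter mRNA measured by RT-PCR, 6-FAM primer extension, HpaI digestion and capillary electrophoresis; gain of signal fitted relative to DMSO.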

The target in assay [7] is human Retinoic Acid Receptor beta (RARb), RARB (gene 5915) (UniProt P10826). Description: ATG_RARb_TRANS: Attagene TRANS-FACTORIAL HepG2 Assay for human Retinoic Acid Receptor beta (AID 2283004; active = hit-call score of the fitted dose curve at least 0.9, where 1 is the maximum). The procedure, abridged: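 Fluorescent capillary-electrophoresis detection of GAL4-UAS reporter mRNA defines the endpoint, with induction over DMSO-treated wells scored as activity. Transiently transfected human hepatoma HepG2 cells expressing exogenous NR–Gal4 proteins are exposed to test chemicals for 24 h.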

The target of assay [8] is Peroxisome proliferator-activated receptor gamma (Homo sapiens) (UniProt P37231). Description: ATG_PPARg_TRANS: Attagene TRANS-FACTORIAL HepG2 Assay for human Peroxisome Proliferator-activated Receptor-gamma (PPARg) (AID 2283007; active = hit-call score of the fitted dose curve at least 0.9, where 1 is the maximum). In a few lines:
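HepG2 cells are transiently transfected with GAL4-UAS reporter units driven by chimeric NR-Gal4 fusions and dosed for 24 h. Reporter mRNA is quantified by RT-PCR, 6-FAM labelling, HpaI digestion and capillary electrophoresis. Induction is scored against DMSO.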

The target in assay [9] is Nuclear receptor subfamily 1 group I member 2 (Homo sapiens) (UniProt O75469). Description: ATG_PXR_TRANS: Attagene TRANS-FACTORIAL HepG2 Assay for human Pregnane X Receptor (PXR) (AID 2283008; active = hit-call score of the fitted dose curve at least 0.9, where 1 is the maximum). The procedure, abridged:
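Measures mRNA induction of a GAL4-UAS-driven reporter in human HepG2 cells transiently expressing PXR fused to Gal4, following 24 h treatment. DMSO served as negative control and baseline.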

Assay [10] can be described thus: BSK_3C_TissueFactor: BioMAP Diversity Plus: 3C Assay for Tissue Factor Biomarker Activity (AID 2282997). The following applies: BioMAP 3C HUVEC, tissue factor biomarker readout; actives raise or lower the signal. In a few lines: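 Endothelial monolayers (human umbilical vein, primary) are dosed, incubated 24 h, and assayed for Tissue Factor by ELISA; DMSO serves as negative control for bidirectional fitting.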

A short description of assay [11]: BSK_3C_uPAR: BioMAP Diversity Plus: 3C Assay for Urokinase-type plasminogen activator receptor (uPAR) Biomarker Activity (AID 2282998). To be noted: BioMAP 3C HUVEC, uPAR biomarker ELISA; actives raise or lower the signal. The procedure, abridged:
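Cell-surface uPAR on HUVEC (3C system) read by ELISA at 24 h post-treatment, with DMSO as baseline and fitting in both directions. Parallel cultures stained with SRB to flag overt cytotoxicity.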

Assay [12] can be described thus: BSK_3C_VCAM1: BioMAP Diversity Plus: 3C Assay for Vascular cell adhesion molecule 1 (VCAM1) Biomarker Activity (AID 2282999). The following applies: BioMAP 3C HUVEC, VCAM1 ELISA, cytokine-stimulated; actives raise or lower the signal. The procedure, abridged: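 Human umbilical vein endothelial cells (3C system), biomarker read by ELISA 24 h after dosing; bidirectional fit against DMSO baseline. Cytotoxicity tracked by SRB total-protein staining in parallel cultures at biomarker time.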

A short description of assay [13]: BSK_4H_Eotaxin3: BioMAP Diversity Plus: 4H Assay for Eotaxin 3 Biomarker Activity (AID 2283000).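 As to outcome: CCL26 protein level quantified by ELISA in parallel with SRB cytotoxicity check.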 To be noted: primary human endothelial cells (HUVEC); actives raise or lower the signal. In a few lines:
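ELISA quantitation of CCL26 (Eotaxin-3) protein from chemically dosed human vascular endothelial cells at 24 h; increases and decreases both scored relative to DMSO-treated baseline.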

Assay [14] deals with human Peroxisome Proliferator-activated Receptor alpha (PPARa), PPARA (gene 5465) (UniProt Q07869). Description: ATG_PPARa_TRANS: Attagene TRANS-FACTORIAL HepG2 Assay for human Peroxisome Proliferator-activated Receptor alpha (PPARa) (AID 2283001; active = hit-call score of the fitted dose curve at least 0.9, where 1 is the maximum;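 as to AC50: potency for gain of reporter signal over DMSO so agonist or activator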). The procedure, abridged: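 Measures transcriptional activity of an exogenous chimeric PPARa-Gal4 protein in transiently transfected HepG2 cells after 24 h dosing. Reporter mRNA quantified via RT-PCR and capillary electrophoresis; DMSO served as negative control.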

Read-out in assay [15]: Intercellular Adhesion Molecule 1 (ICAM1), ICAM1 (gene 3383)
Description: BSK_3C_ICAM1: BioMAP Diversity Plus: 3C Assay for Intercellular Adhesion Molecule 1 (ICAM1) Biomarker Activity (AID 2283003). The following applies: primary human endothelial cells (HUVEC); actives raise or lower the signal. In a few lines:
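Primary human umbilical vein endothelial cells in the BioMAP 3C system were exposed to chemicals for 24 h, then ICAM-1 was quantified by ELISA. Activity was fitted bidirectionally against the DMSO negative control baseline.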

Assay [16] addresses human Retinoic Acid Receptor gamma (RARg), RARG (gene 5916) (UniProt P13631). Description: ATG_RARg_TRANS: Attagene TRANS-FACTORIAL HepG2 Assay for human Retinoic Acid Receptor gamma (RARg) (AID 2283009; active = hit-call score of the fitted dose curve at least 0.9, where 1 is the maximum). In a few lines: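 HepG2 cells transiently transfected with multiplexed reporter units expressing chimeric RARg-GAL4 and GAL4-UAS-driven reporters; 24 h compound exposure. Reporter mRNA quantified by RT-PCR with fluorescent labelling and capillary electrophoresis; gain-of-signal fitted relative to DMSO baseline.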

Assay [17] addresses Cellular tumor antigen p53 (Homo sapiens) (UniProt P04637). Description: ATG_p53_CIS: Attagene CIS-FACTORIAL HepG2 Assay for human p53 Transcription Factor (AID 2282994). The following applies: HepG2 p53 cis-element reporter, Attagene mRNA; actives raise or lower the signal. The procedure, abridged:
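Multiplexed reporter mRNA assay in human HepG2 liver cells; cis-regulated units report endogenous factor activity. Values come from bidirectional curve fitting against DMSO negative control after 24 h treatment.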

Assay [18] addresses Retinoic acid receptor alpha (Homo sapiens) (UniProt P10276). Description: ATG_RARa_TRANS: Attagene TRANS-FACTORIAL HepG2 Assay for human Retinoic Acid Receptor alpha (RARa) (AID 2283005; active = hit-call score of the fitted dose curve at least 0.9, where 1 is the maximum). The procedure, abridged: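 HepG2 transiently transfected with multiplex GAL4-UAS reporter units including a human RARa–GAL4 chimera; 24 h compound exposure. Reporter mRNA quantified by RT-PCR, 6-FAM labeling and capillary electrophoresis; gain of signal versus DMSO.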

Assay [19] is described as follows: ATG_NFI_CIS: Attagene CIS-FACTORIAL HepG2 Assay for human Nuclear Factor I (NFI) (AID 2282989). To be noted: HepG2 cis-regulatory reporter, NFI response element transcription; actives raise or lower the signal. In a few lines: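 Reporter transcripts were measured by RT-PCR with fluorescent primer extension and capillary electrophoresis 24 h post-treatment. HepG2 cells carried transiently transfected cis-regulated reporter constructs reporting endogenous factor activity; gain or loss fitted against DMSO baseline.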

Chain of Myc proto-oncogene protein (Homo sapiens) (P01106 whole entry, looked up): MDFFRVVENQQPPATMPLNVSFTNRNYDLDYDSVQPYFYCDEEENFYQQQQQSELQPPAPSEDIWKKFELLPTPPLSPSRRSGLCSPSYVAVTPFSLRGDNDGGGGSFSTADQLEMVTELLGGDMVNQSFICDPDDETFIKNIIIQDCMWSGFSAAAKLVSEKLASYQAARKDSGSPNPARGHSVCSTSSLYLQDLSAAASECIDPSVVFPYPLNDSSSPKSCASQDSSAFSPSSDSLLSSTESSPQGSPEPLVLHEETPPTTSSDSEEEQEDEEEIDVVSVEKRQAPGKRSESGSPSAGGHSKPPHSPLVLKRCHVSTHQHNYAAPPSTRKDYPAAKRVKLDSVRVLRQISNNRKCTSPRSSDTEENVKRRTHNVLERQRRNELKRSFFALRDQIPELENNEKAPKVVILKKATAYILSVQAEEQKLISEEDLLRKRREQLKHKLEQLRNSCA
Chain of human Peroxisome Proliferator-activated Receptor alpha (PPARa), PPARA (gene 5465) (Q07869 whole entry, looked up, the tested form may be a part): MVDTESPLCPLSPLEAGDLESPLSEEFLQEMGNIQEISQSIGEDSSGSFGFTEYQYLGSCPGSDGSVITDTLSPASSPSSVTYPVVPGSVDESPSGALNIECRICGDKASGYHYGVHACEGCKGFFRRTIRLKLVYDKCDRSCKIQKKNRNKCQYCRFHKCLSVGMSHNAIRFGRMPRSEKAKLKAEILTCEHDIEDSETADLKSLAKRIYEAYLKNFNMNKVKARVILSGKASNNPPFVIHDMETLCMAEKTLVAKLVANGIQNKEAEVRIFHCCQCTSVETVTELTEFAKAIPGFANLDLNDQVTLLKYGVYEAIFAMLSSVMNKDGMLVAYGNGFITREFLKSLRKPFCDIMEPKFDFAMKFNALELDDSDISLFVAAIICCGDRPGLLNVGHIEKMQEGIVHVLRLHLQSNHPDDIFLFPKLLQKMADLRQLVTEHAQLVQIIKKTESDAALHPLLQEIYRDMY
Chain of human Retinoic Acid Receptor gamma (RARg), RARG (gene 5916) (P13631 whole entry, looked up, the tested form may be a part): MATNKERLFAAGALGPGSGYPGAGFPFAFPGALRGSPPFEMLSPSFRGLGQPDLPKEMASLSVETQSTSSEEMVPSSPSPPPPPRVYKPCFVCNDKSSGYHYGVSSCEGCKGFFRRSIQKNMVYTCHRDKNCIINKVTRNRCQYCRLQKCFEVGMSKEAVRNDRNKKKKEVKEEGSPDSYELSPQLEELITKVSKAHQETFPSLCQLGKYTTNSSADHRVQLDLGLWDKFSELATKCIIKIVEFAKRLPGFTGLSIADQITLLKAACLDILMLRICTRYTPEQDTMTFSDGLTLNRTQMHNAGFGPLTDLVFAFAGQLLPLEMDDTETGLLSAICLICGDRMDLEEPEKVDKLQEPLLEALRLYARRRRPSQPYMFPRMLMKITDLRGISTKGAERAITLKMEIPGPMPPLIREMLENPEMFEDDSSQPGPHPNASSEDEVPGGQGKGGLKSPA
Chain of human Retinoic Acid Receptor beta (RARb), RARB (gene 5915) (P10826 whole entry, looked up, the tested form may be a part): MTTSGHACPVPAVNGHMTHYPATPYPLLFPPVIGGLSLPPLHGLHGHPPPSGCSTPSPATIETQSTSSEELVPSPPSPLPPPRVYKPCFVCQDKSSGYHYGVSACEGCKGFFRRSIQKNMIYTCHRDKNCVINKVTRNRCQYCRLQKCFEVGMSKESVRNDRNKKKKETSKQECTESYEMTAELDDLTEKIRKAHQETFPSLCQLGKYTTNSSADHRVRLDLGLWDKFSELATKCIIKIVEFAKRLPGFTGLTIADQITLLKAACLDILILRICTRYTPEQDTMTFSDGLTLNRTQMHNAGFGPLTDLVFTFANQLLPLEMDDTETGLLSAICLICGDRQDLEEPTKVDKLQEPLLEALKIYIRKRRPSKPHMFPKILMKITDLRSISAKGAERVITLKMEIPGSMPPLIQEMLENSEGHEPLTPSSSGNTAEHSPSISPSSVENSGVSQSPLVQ
Chain of Peroxisome proliferator-activated receptor gamma (Homo sapiens) (P37231 whole entry, looked up, the tested form may be a part): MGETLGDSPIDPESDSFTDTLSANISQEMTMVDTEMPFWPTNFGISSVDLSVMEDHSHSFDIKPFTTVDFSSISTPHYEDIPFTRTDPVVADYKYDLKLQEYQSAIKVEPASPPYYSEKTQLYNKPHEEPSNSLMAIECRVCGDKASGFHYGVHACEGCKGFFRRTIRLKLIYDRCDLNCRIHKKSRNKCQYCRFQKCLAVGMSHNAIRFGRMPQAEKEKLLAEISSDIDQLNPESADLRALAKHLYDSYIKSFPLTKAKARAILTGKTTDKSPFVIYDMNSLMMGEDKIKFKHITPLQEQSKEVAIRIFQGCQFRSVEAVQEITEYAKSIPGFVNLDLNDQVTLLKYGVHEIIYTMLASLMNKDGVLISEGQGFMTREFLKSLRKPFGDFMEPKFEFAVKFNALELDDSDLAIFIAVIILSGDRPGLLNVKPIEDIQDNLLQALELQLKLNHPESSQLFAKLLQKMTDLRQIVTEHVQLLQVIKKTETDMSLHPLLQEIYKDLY
Chain of Retinoic acid receptor alpha (Homo sapiens) (P10276 whole entry, looked up, the tested form may be a part): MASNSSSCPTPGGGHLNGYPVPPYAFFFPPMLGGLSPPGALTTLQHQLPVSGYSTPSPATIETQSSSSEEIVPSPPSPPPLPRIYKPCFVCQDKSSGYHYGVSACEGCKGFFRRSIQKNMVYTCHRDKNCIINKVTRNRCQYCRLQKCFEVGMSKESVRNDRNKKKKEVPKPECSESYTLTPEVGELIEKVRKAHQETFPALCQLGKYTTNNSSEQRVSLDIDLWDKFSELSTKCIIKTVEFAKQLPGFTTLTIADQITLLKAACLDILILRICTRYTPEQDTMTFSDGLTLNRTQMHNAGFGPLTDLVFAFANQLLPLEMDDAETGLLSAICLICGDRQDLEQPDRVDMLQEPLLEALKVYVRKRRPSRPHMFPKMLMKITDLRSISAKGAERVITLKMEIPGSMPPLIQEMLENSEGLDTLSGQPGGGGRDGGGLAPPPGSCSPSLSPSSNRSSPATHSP
Chain of Cellular tumor antigen p53 (Homo sapiens) (P04637 whole entry, looked up): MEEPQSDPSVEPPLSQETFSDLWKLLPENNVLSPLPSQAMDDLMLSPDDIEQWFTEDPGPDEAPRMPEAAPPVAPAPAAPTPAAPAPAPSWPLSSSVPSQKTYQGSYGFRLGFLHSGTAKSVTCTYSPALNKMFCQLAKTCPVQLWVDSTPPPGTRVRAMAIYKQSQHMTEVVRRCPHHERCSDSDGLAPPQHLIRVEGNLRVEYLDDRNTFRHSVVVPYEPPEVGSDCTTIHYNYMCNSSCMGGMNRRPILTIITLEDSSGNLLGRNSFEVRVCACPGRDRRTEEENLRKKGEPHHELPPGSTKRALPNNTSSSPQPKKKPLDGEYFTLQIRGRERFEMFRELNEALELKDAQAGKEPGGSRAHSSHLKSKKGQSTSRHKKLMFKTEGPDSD
Chain of human Peroxisome Proliferator-activated Receptor delta (PPARd), PPARD (gene 5467) (Q03181 whole entry, looked up, the tested form may be a part): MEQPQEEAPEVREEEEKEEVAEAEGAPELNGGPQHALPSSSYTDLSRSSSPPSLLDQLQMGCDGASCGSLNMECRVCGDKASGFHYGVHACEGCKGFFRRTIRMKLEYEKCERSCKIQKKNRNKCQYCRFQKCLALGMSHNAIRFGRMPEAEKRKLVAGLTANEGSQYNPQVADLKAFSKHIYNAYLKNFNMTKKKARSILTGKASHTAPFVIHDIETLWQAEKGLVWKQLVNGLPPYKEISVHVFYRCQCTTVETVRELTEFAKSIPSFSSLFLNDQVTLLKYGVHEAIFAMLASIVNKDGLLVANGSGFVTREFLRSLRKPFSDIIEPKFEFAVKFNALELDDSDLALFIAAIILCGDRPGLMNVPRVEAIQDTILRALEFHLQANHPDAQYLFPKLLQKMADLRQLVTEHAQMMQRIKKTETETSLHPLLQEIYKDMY
Chain of Nuclear respiratory factor 1 (Homo sapiens) (Q16656 whole entry, looked up): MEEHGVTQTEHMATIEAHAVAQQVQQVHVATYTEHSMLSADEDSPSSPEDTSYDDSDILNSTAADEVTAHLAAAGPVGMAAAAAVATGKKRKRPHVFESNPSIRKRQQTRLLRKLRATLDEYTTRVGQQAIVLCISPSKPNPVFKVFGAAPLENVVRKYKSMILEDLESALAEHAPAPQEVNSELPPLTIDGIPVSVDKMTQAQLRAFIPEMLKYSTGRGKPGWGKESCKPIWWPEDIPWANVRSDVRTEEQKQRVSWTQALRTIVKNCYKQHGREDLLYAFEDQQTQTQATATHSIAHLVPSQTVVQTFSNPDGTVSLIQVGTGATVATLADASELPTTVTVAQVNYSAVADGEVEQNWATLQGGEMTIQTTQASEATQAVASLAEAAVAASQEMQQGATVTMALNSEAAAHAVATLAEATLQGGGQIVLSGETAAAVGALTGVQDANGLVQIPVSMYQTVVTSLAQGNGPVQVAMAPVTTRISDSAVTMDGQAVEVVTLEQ
Chain of Nuclear receptor subfamily 1 group I member 2 (Homo sapiens) (O75469 whole entry, looked up, the tested form may be a part): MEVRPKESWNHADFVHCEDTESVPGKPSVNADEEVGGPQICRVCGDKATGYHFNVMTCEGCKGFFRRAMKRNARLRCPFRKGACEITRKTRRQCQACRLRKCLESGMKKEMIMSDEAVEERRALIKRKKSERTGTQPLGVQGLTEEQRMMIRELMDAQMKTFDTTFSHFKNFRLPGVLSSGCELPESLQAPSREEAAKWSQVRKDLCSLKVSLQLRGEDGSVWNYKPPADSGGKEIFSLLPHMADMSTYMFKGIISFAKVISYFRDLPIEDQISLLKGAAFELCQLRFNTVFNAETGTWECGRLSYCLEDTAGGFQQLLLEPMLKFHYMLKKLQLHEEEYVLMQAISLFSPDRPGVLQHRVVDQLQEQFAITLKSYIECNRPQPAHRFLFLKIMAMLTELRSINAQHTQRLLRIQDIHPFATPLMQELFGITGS

In the case of `CNC(=S)NC`, the molecule was called inactive in [1], in [2], in assay [3], in [4], in assay [5] and in assay [6]. For the same molecule, the molecule was called inactive in assay [7], in assay [8] and in assay [9].

As to `COC(=O)CCC(F)(F)C(F)(F)C(F)(F)C(F)(F)F`, the result in assay [1], in [2], in assay [3], in assay [4], in assay [10] and in assay [11] was inactive. The result in assay [12], in assay [13], in assay [14], in assay [6], in [15] and in assay [7] was inactive. The call in assay [9] and in assay [16] was inactive.

What is called AC50 is the concentration giving half of the maximal activity seen. Consider `C=CC(=O)OCC(F)(F)C(F)(F)C(F)(F)C(F)(F)C(F)(F)C(F)(F)C(F)(F)F`, for which the call in [1], in [2], in [3], in assay [5], in [11] and in assay [12] was inactive. Further, the outcome in assay [13], in assay [14], in [6], in assay [8] and in [9] was inactive. In assay [4], the AC50 is 50 µM (active).

With `O=C(O)C(F)(F)C(F)(F)C(F)(F)F`, the outcome in [1], in assay [2], in [3], in [4], in assay [5] and in assay [17] was inactive. Also, the outcome in assay [11], in assay [12], in [13], in assay [14], in assay [6] and in [8] was inactive. For the same molecule, the result in assay [9] was inactive.

Consider `O=S(=O)(O)C(F)(F)C(F)(F)C(F)(F)C(F)(F)C(F)(F)C(F)(F)C(F)(F)F`, for which the result in assay [1], in [2], in assay [3], in [5], in assay [17] and in [10] was inactive. The result in [11], in [12], in assay [13], in assay [7], in [18] and in assay [9] was inactive. Besides, the result in [16] was inactive. The AC50 in assay [4] was 42.6 µM (active) and 30.3 µM (active); in assay [14], 21.7 µM (active) and 24.7 µM (active); in [8] it was 33.4 µM (active) and 33.2 µM (active); in assay [9], 33.5 µM (active).

For `c1ccc(B(c2ccccc2)c2ccccc2)cc1`, the result in assay [1], in assay [2], in [3] and in [6] was inactive. For the same molecule, the AC50 in [4] was 33.9 µM (active); in assay [5], 43.3 µM (active); in [8], 33.9 µM (active); in assay [9], 4.69 µM (active).

Take `O=C(O)C(F)(F)C(F)(F)C(F)(F)C(F)(F)C(F)(F)C(F)(F)C(F)(F)C(F)(F)C(F)(F)C(F)(F)C(F)(F)C(F)(F)C(F)(F)F`: the molecule was called inactive in [1], in [2], in assay [11], in assay [12], in [13] and in [6]. The outcome in assay [7], in [18], in assay [8], in [9] and in assay [16] was inactive. The figures for the half-maximal activity concentration (AC50) in assay [3], in assay [4] and in assay [13] were 26.2 µM (active), 26.1 µM (active) and 1.32 µM (active), respectively.

For `Cc1cc(C)cc(O)c1`, the result in assay [1], in assay [19], in [2], in assay [4], in assay [5] and in assay [14] was inactive. Also, the outcome in assay [7], in assay [18], in [8], in assay [9] and in assay [16] was inactive.

As for `CC/C=C\CCOC(=O)c1ccccc1`, the result in assay [1], in assay [19], in assay [2], in assay [3], in assay [4] and in assay [14] was inactive. The outcome in [7], in [18], in assay [8], in [9] and in assay [16] was inactive.

Turning to `CCN(Cc1cccc(S(=O)(=O)O)c1)c1ccc(C(=C2C=CC(=[N+](CC)Cc3cccc(S(=O)(=O)O)c3)C=C2)c2ccc(O)cc2S(=O)(=O)[O-])cc1`, the molecule was classed as inactive in [1], in assay [2], in assay [3], in [4], in assay [14] and in [6]. The call in [8] and in [9] was inactive.

Source of the values: PubChem BioAssay (EPA / NIEHS).
